# Experimental data reported in publication PMC4336329 (PLoS ONE, 2015).
# In all, about 310,000 compounds went through this assay and about 14,000 (4.5%) showed an effect of 50% or more. Effects have a minus sign here. What follows is part of a selection rich in strong results, with near analogues and random picks from the rest.
# Target: human ether-à-go-go-related gene (hERG) potassium channel (human, UniProt Q12809)
# Experiment: primary screen, population patch clamp on CHO cells stably expressing hERG; higher = less effect of the substance
# 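Also: peak tail current of the secondary pulse compared with the same well before compound.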
# Chain of human ether-à-go-go-related gene (hERG) potassium channel (Q12809 whole entry, looked up): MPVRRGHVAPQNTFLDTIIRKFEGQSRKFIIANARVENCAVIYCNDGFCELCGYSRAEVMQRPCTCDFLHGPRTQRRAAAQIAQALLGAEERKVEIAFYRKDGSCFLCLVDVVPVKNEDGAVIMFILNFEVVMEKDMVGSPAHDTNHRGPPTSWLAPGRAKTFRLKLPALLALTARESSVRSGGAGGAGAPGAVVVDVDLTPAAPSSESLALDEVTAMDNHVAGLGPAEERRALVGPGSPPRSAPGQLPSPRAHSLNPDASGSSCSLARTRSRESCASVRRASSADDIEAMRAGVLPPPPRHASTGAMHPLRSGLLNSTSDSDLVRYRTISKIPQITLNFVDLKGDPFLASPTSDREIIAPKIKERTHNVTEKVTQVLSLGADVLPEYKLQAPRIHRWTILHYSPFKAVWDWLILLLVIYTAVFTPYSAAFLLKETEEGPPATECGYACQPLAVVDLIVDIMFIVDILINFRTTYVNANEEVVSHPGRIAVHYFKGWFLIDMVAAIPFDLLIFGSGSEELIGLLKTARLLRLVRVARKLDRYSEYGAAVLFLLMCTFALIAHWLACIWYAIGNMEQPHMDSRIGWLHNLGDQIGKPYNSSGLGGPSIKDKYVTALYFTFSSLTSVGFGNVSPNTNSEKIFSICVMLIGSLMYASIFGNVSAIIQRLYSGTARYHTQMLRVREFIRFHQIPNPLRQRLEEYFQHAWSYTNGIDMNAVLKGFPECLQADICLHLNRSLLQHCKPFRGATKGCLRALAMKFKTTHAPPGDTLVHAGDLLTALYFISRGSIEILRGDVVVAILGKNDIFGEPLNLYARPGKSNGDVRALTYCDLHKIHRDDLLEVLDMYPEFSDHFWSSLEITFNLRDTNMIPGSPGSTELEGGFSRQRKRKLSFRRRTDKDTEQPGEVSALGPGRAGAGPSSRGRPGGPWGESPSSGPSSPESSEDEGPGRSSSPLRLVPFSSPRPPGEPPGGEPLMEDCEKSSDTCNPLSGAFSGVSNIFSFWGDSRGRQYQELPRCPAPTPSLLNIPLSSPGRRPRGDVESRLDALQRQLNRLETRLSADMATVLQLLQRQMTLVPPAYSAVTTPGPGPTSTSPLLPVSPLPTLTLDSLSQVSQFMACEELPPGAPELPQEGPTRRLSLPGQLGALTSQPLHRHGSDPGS
row,SMILES,"hERG current change (%, negative = inhibition) at 10uM"
1,COc1ccc(-c2sc(Nc3ccccc3)n[n+]2-c2ccc(F)cc2)cc1Br.[Cl-],4.03%
2,CN1CCN(CCc2nc3cc(NC(=O)c4ccco4)ccc3n2C)CC1,4.18%
3,COCCNc1c(-c2cc3ccc(C)c(C)c3[nH]c2=O)nc2ccccn12,-74.9%
4,COc1ccc(CCNCc2c(-c3ccccc3)n(C)c3ccccc23)cc1.O=C(O)C(=O)O,-52.3%
5,CCOc1ccc(NS(=O)(=O)c2ccc(OC)c(NC(=O)c3ccc4c(c3)OCCO4)c2)cc1,-2.7%
6,O=C(NCc1cccc(C(F)(F)F)c1)c1cc(-c2ccccc2)nn1CC1CC(c2cccnc2)=NO1 (stereo not drawn),-52.4%
7,CC(OC(=O)CCc1nc2ccccc2c(=O)[nH]1)C(=O)c1ccc(C(C)(C)C)cc1 (stereo not drawn),-12.3%
8,COc1ccc(/C=N\NC(=O)c2ccccc2F)cc1COc1ccc(F)cc1F,11.7%
9,CN(c1ccccc1)S(=O)(=O)c1ccc(Cl)c(C(=O)NCc2ccccc2CN2CCCC2)c1,-65.9%
10,O=C(CNC(=O)c1ccc(F)cc1)NCc1ccccn1,-1.73%
11,CC(C)N1C(=O)C2ON(c3ccccc3)C(c3cccs3)C2C1=O (stereo not drawn),-16.6%
12,COc1ccc(S(=O)(=O)N2CCOC2CNC(=O)C(=O)NCc2ccncc2)cc1OC (stereo not drawn),10.3%
13,Cl.OC(COc1ccc(Br)cc1)CN1CCC(Cc2ccccc2)CC1 (stereo not drawn),-85.9%
14,Cc1cc2cc(C#N)c(NCCNC(=S)NCCCN3CCOCC3)nc2cc1C,-24.5%
15,CCOC(=O)c1c(NC(=O)C(C)N2CCN(S(=O)(=O)c3cccs3)CC2)sc2c1CCC(C)C2 (stereo not drawn),6.72%
16,CC(=O)NCCC(=O)Nc1cc(S(=O)(=O)N2CCCCC2)ccc1N1CCCCC1,-5.37%
17,Cc1ccc(C(=O)N/C(=C\c2ccco2)C(=O)NCc2cccnc2)cc1,-65.2%
18,COc1ccc(N(CC(=O)N2CCc3ccccc3C2)S(C)(=O)=O)cc1Cl,-25.7%
19,O=C(NCCO)Nc1ccc2nsnc2c1,-5.93%
20,Cc1ccc(-c2ocnc2C(=O)N2CCOCC2)cc1,21.4%
21,Cc1ccc(C2C(C#N)=C(N)OC3=C2C(=O)CC(C)(C)C3)s1 (stereo not drawn),-4.59%
22,COc1ccc(N2CCN(C(CNC(=O)c3cccc(Cl)c3)c3cccnc3)CC2)cc1 (stereo not drawn),-38.7%

row,SMILES,"hERG current change (%, negative = inhibition) at 10uM"
1,O=C(COC(=O)c1ccccc1C(=O)c1ccc(Cl)cc1)NCCc1ccccc1,-18.7%
2,CCOc1ccc(-n2c(SCc3nc(-c4cccs4)no3)nnc2-c2ccncc2)cc1,-59.7%
3,CC(C)=CCCC1=CCC(/C=N/NC(N)=O)C(C)C1 (stereo not drawn),9%
4,O=C(COC(=O)c1ccccn1)Nc1ccccc1OC(F)F,6.71%
5,COc1cc(CC(=O)NNC(=O)c2cc(C)oc2C)cc(OC)c1OC,24.1%
6,COc1cc(N=CC2=C(O)c3ccccc3C2=O)cc(OC)c1,8.36%
7,Cc1ccc(-c2nc3cnccn3c2Nc2ccc3c(c2)OCO3)o1,-52.7%
8,CC(=O)NCCC(=O)Nc1cc(S(=O)(=O)N2CCCCC2)ccc1Oc1cccc(C)c1,-68%
9,c1ccc(C2=Nn3c(nnc3-c3ccco3)SC2)cc1,-25.9%
10,O=C1CCC(C(=O)N2CCCC(C(=O)c3ccc4c5c(cccc35)CC4)C2)=NN1 (stereo not drawn),-17.9%
11,CC(C)(CN1CCCCC1)NS(=O)(=O)c1ccc(Cl)cc1,-13.4%
12,Cc1cccc2c1N(N=O)CCC2,-2.33%
13,COc1ccc(CCN2C(=O)N(c3ccc(OC)cc3)C(=O)C2CC(=O)Nc2ccc(OC)cc2)cc1 (stereo not drawn),7.46%
14,CCCCNc1ccc(S(=O)(=O)c2cccc([N+](=O)[O-])c2)cc1[N+](=O)[O-],-22.2%
15,Cc1ccc(NC(=O)Cn2c(=O)cnc3ccccc32)cc1S(=O)(=O)N1CCCCC1,-50.8%
16,CCNC(=S)N1CCN(CCN2C(=O)c3cccc4cccc(c34)C2=O)CC1,0.247%
17,Cn1c(=O)[nH]c(=O)c2c1nc(SCCC(=O)O)n2Cc1cccc(Br)c1,1.52%
18,COc1ccc(CN(C#N)c2nc(C)cc(C)n2)cc1,14.1%
19,CCC1C(=O)N=C(SCC(=O)Nc2ccc(C)cc2)N(c2ccccc2)C1=O (stereo not drawn),19.4%
20,Oc1ccc(-c2ccccc2)cc1CN1CCCCCC1,-52.1%
21,O=C(/C=C/Nc1ccc(S(=O)(=O)Nc2cnc3ccccc3n2)cc1)c1cccnc1,-12.9%
22,Cc1csc(NC(=O)CN2CCCCCC2)n1.O=C(O)C(=O)O,14.3%

row,SMILES,"hERG current change (%, negative = inhibition) at 10uM"
1,COC(=O)c1ccsc1NC(=O)CN1CCN(c2ncccn2)CC1,-1.35%
2,O=C(NCC1CCCO1)C(c1ccc(F)cc1)N(CCCN1CCOCC1)C(=O)c1ccc(-c2ccccc2)[nH]1 (stereo not drawn),-26.2%
3,Cc1nnc(SCC(=O)Nc2ccc3c(c2)OCCO3)n1N,12.4%
4,Cc1nonc1OCCNCCNc1ccccc1[N+](=O)[O-],-23.4%
5,Nc1nc2ccccc2n1CCOc1ccc(Cl)cc1,-51.1%
6,CCCCCOc1ccc(CSCCNC(=S)Nc2ccccc2)cc1,-5.94%
7,Cn1nc(C(=O)NCc2ccc(F)cc2)c2c1-c1ccccc1S(=O)(=O)C2,-44.9%
8,COc1cccc(C(=O)Nc2nnc(-c3ccccc3)s2)c1OC,4.52%
9,CN(Cc1nc2ccccc2n1C)S(C)(=O)=O,-5.28%
10,CCC(CC)C(=O)OCC(=O)Nc1cccc(S(=O)(=O)N(C)c2ccccc2)c1,14.3%
11,Cc1ccc(S(=O)(=O)Nc2cccc(C(=O)NCC3CCCO3)c2)cc1F (stereo not drawn),2.12%
12,Cc1ccc2nc(NC(=O)C3CCN(S(=O)(=O)c4cnc[nH]4)CC3)sc2c1,6.57%
13,CCn1c(CCNC(=O)c2ccc(OC)cc2)nnc1SCc1ccc(Cl)cc1Cl,-65.6%
14,Cc1cccc(CNc2ncnc3ccc(-c4ccoc4)cc23)c1,-12.4%
15,O=C1/C(=C/c2cccnc2)CC/C1=C\c1cccnc1,-24.5%
16,O=C(Nn1c(C2CCCCC2)nc2ccccc2c1=O)c1ccc(Cl)c([N+](=O)[O-])c1,-9.26%
17,O=C(/C=N/O)Nc1ccccc1C(=O)O,-13.7%
18,O=S(=O)(c1cccc(COc2ccc(Cl)cc2Cl)c1)N1CCOCC1,3.46%
19,Cc1cc(C)n(-c2c(F)c(F)c(COC(=O)c3ccccc3)c(F)c2F)n1,5.11%
20,CC(C)=Cc1oc2ccc([N+](=O)[O-])cc2c1N1CC(C)OC(C)C1 (stereo not drawn),18.7%
21,Cc1[nH]c2ccccc2c1C(=O)C(=O)N1CCC2(CC1)OCCO2,7.95%
22,COc1ccc(NC(=O)c2coc3ccccc23)cc1OC,6.21%

row,SMILES,"hERG current change (%, negative = inhibition) at 10uM"
1,O=C(CCc1ccc(F)c(F)c1)NC1CCCN(Cc2ccc(Cl)cc2)C1 (stereo not drawn),-66%
2,COC(=O)c1cc(S(=O)(=O)NCc2ccccc2Cl)c[nH]1,17.1%
3,COc1ccc(C2CC(c3cccs3)=NN2C(=O)CCC(=O)O)cc1 (stereo not drawn),10.5%
4,CC12CCC(=O)N1C(C(=O)Nc1ccc(Cl)c(S(=O)(=O)N3CCCCC3)c1)CS2 (stereo not drawn),-34.3%
5,COc1cccc(-c2cc(C(=O)N3CCN(C(=O)c4ccco4)CC3)on2)c1,-13.9%
6,CN(Cc1ccccc1)C(=O)c1ccc(NC(=O)c2ccccc2)cc1,-59.9%
7,COc1ccc(C)cc1NC(=O)C1CCCN(S(=O)(=O)c2ccc3c(c2)CCCN3C(C)=O)C1 (stereo not drawn),-2.38%
8,O=C(Nc1ccnn1C1CCN(CCCC2CCCC2)CC1)c1ccccc1,-73.1%
9,Cc1ccc(S(=O)(=O)NNC(=O)C2CCN(Cc3ccccc3)CC2)cc1,-15.4%
10,Cc1cc(C)n(C(=O)COc2c(C)cccc2C)n1,11%
11,Cc1c(Cl)cccc1NC(=S)N(CCCN1CCOCC1)Cc1ccco1,-43.9%
12,COc1ccc(CCNC(=O)c2ccc(-c3cccc([N+](=O)[O-])c3)o2)cc1OC,-26.7%
13,O=C(NCC1CCCO1)c1cc2c([nH]c3ccccc32)c(-c2cccc(Cl)c2)n1 (stereo not drawn),-20.5%
14,CC(C)C(c1nnnn1Cc1ccc(F)cc1)N1CCN(Cc2ccc3c(c2)OCO3)CC1 (stereo not drawn),-43.3%
15,OC1(c2cccs2)CN(c2ccc(Cl)cc2)C2=[N+]1CCCS2.[Br-] (stereo not drawn),-73.6%
16,CNC(=O)COC(=O)c1cccnc1SC,3.53%
17,O=C(Nc1ccc(C(=O)NCCCN2CCN(c3ccc(F)cc3)CC2)cc1)C1=CSCCO1,-54%
18,O=C(NCc1ccco1)c1csc(Nc2ccccc2Cl)n1,-63.1%
19,COCC(=O)Nc1ccc(C)c(Cl)c1,14.4%
20,O=C(CCc1nc2ccccc2c(=O)[nH]1)NC1CCN(Cc2ccccc2)CC1,-0.782%
21,CCN(CC)c1nc(Nc2ccccc2)nc(Oc2ccc(=O)[nH]n2)n1,-14.2%
